Shown are actives, neighbours in structure and some others; about 6.7% of the full set was active somewhere.
MCF10A rereplic = DNA re-replication induction in MCF 10a cells; MCF 10A DNA re-replication, Hoechst nuclear intensity, 48 h; Potency, µM (top dose mostly 46.1 µM), for inactives: top-dose activity, positive = re-replication, hits mostly activators; 350,000 compounds, 2.9% hits; AID 624296; further: % of control where 0% means no effect; nearly all actives have a fitted effect of over 50% in size
PINK1 expr mod = modulators of PINK1 expression; PINK1 immunofluorescence, high-content cytometry, 24 h; Potency, µM (highest dose often 76.6 µM), inactives show top-dose activation (PINK1 increase), most hits filed as activators; 410,000 compounds, 0.2% hits; active means well fitted activation curve with a large enough effect; inconclusive means small, poorly fitted or top-dose-only effect; cell line not stated here; further: % of control where 0% means no effect; nearly all actives have a fitted effect of over 65% in size
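Fluorescence from anti-PINK1 antibody, together with nuclear and cell stains, was scanned on a laser-scanning cytometer. Before staining, stable-line cells were incubated 24 hours with compounds at 5 concentrations; primary antibody 12 h at 10 degrees C.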
KB-3-1 tox = kills parental KB-3-1 adenocarcinoma cells. KB-3-1 viability, CellTiter-Glo ATP luminescence, 72 h. Potency, µM (series often up to 46.1 µM), usual class: cytotoxic. 400,000 compounds, 1.4% hits. AID 1347075; further: on the % scale 0 is the no-effect control and ±100 the full control effect; nearly all actives have a fitted effect of over 60% in size
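KB-3-1 cells, DMEM (no phenol red) + 10% FBS; compound by pin transfer, 72 h, 37 °C. Readout: CellTiter-Glo luminescence after 10 min. Data normalized, curve-fitted.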
SW480 rerep = inducers of DNA re-replication in SW480 colon cancer cells; SW480 DNA re-replication, Hoechst DNA content imaging, 48 h; AID 624297; Potency, µM (doses to about 46.1 µM), inactives show at the top dose re-replication activation, most hits filed as activators; 340,000 compounds, 1.8% hits; further: % of control where 0% means no effect; nearly all actives have a fitted effect of over 55% in size
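Cells (250 per well) received 23 nL compound or DMSO by pin tool and were kept 48 hr at 37 C, 5% CO2. Nuclei were then stained with Hoechst for 40 min and scanned for DNA content.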
KB-V1 MDR tox = KB-V1 MDR subline cytotoxicity. KB-V1 MDR cells viability, CellTiter-Glo, 72 h. Potency, µM (titrated, usually from 46.1 µM), hits mostly cytotoxic. 400,000 compounds, 3.4% hits. AID 1347076; further: on the % scale 0 is the no-effect control and ±100 the full control effect; nearly all actives have a fitted effect of over 60% in size
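Compound-treated KB-V1 multidrug-resistant cells, 72 h, 37 degrees C; viability by CellTiter-Glo. Fitted qHTS curves give the values.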
The depositor's hits bear a star; i = inactive; u = inconclusive; x = not tested or not shown; ! = repeats disagree; [ ] = dose if it differs, or a comment. Unless noted, the call rests on the fitted dose curve; in most records, active means well fitted curve in the direction sought with a large enough effect; inconclusive means small, poorly fitted or top-dose-only effect, or another doubt; inactive means no such curve, though single readings can be large; an effect the other way counts as inactive or inconclusive. Potency means the concentration at half of the fitted maximal effect.

SMILES	MCF10A rereplic	PINK1 expr mod	KB-3-1 tox	SW480 rerep	KB-V1 MDR tox
COc1cc(/C=C2\C=Cc3ccccc32)cc(OC)c1OC	x	0%	i	x	i
CC(C)CCSc1nc(N)c(C#N)cc1C#N	17%	-2%[38.3 µM]	i	-1%	21µM*
COc1ccc(S(=O)(=O)Nc2ccccc2C(N)=O)cc1OC	-7%	-1%	i	6.5µM*	i
COc1cc(S(=O)(=O)Nc2c(C)cc(C)cc2C)ccc1Cl	9%	9%[38.3 µM]	i	3%	18µM*
CCCCC(=O)Nc1c(C(=O)N2CCN(c3ccccc3)CC2)oc2ccccc12	x	0%	i	x	i
Cc1c(C(=O)OCC2CCCO2)[nH]c2c1C(=O)CC(c1ccc(N(C)C)cc1)C2 (stereo not drawn)	15%	2%	u	23%	21µM*
Cc1ccc(NC(=O)c2sc3nc(N4CCOCC4)c4c(c3c2N)CC(C)(C)OC4)cc1	u	1%	i	15%	i
CC[n+]1c(/C=C/Nc2ccccc2)oc2ccc(OC)cc21	18µM*	2%	i	u	i
CCCCCCCCCCCCCCCC[N+](C)(C)Cc1ccccc1	13µM*	x	x	u	x
CCOC(=O)C1CCCN(C(=O)c2ccc3nc(-c4cccc(OC)c4)oc3c2)C1 (stereo not drawn)	u	5%	5.8µM*	16µM*	i
CCN1CCOC(=O)C1CC(=O)Nc1cccc(OC)c1 (stereo not drawn)	x	1%	i	x	u
COc1ccccc1NC(=O)CCCCCN1C(=O)c2cccc([N+](=O)[O-])c2C1=O	0.92µM*	4%	i	-23%	i
O=[N+]([O-])c1ccc(NN=CC2CCCCCC2)c([N+](=O)[O-])c1	x	8%	i	x	i
Cc1ccc(Sc2ncccc2COC(=O)Nc2c(C)cccc2C)cc1	u	6%	26µM*	u	i
COc1ccccc1NS(=O)(=O)c1ccc(NN=C2CCCC2)c([N+](=O)[O-])c1	11%	-2%	i	-1%	2.9µM*
CCc1ccc(Nc2cnn(-c3nc4ccccc4s3)c(=O)c2Cl)cc1	8%	3%	i	-4%	13µM*
O=C(CCN1CCN(c2ccccc2F)CC1)c1ccc(Br)cc1	u	7%	i	u	i
O=C(Cc1cccs1)N/N=C\c1ccc([N+](=O)[O-])s1	u	u	i	4%	i
C=CCN1C(=O)/C(=C2/Sc3ccc(OC)cc3N2C)SC1=Nc1ccccc1	u	10%	i	7.3µM*	i
CC(=O)Nc1ccc(N2CCCCC2)c(C(=O)Nc2cccc(C)c2)c1	u	u	i	4%	7.3µM*
Cc1ccc(-c2[nH]ncc2/C=N/n2c(COc3ccccc3)nc3ccccc3c2=O)cc1	18µM*	-1%	u	u	u
Cc1cccc(Nc2nc(NC(C)C)nc(Oc3ccc(=O)n(C)n3)n2)c1	-3%	10%[38.3 µM]	i	-19%	8.2µM*
COc1ccc(OC)c(CN2CCC(Cc3ccccc3)CC2)c1	22%	0%	i	5%	i
O=C(CCCc1ccccc1)NC(c1ccco1)c1cc(Cl)c2cccnc2c1O (stereo not drawn)	x	x	u	x	i
Cc1ccc(C)c(OCC(=O)Nc2ccc3c(c2)OCO3)c1C	6%	0%	8.2µM*	u	u
SMILES	MCF10A rereplic	PINK1 expr mod	KB-3-1 tox	SW480 rerep	KB-V1 MDR tox
CC(=O)N(c1ccc(Cl)cc1)c1cn(C(C)=O)c2ccccc12	0%	1%	i	2%	i
Cc1ccc(Nc2cc(C(=O)NCCCN3CCOCC3)c3ccccc3n2)cc1C	10µM*	-1%	i	u	i
CCOC(=O)c1c[nH]c2cc(OCC(C)C)c(OCC(C)C)cc2c1=O	-1%	x	x	-3%	x
Cc1nc2c(OCc3ccc(C(F)(F)F)cc3)cccn2c1N(C)CC1CC1	x	u	i	x	i
COc1ccc(-n2nc([N+](=O)[O-])c(=NCc3ccco3)n2O)cc1	-2%	6%	i	-3%	i
N#Cc1nnn2c1nc(N)c1c(F)cccc12	5%	2%	u	-2%	2.9µM*
COC(=O)[C@@]12C[C@@H](CC(=O)NCc3cccc4ccccc34)C(=O)N(Cc3ccc4c(c3)OCO4)C1=CCC(C)(C)C2	x	x	u	x	23µM*
O=C(NCCc1ccccc1)C(=O)NCC1OCCN1S(=O)(=O)c1cc(F)ccc1F (stereo not drawn)	6%	3%	i	-5%	u
COc1ccc(S(=O)(=O)N2CCOCC2)cc1NC(=O)Cc1sc(C)nc1-c1ccc(F)cc1	3%	-1%	u	4%	12µM*
CCC1CN(C(=O)N2CCC(C(=O)N(C)Cc3ccccc3)CC2)c2ccccc2O1 (stereo not drawn)	x	1%	x	x	x
CN(C)c1ccc(CNC(=O)c2cnc3sc(N4CCCCCC4)nn3c2=O)cc1	x	0%	x	x	x
CC(=O)Nc1ccc(Nc2nc(-c3ccccc3)nc3ccccc23)cc1	u	12%	u	2%	u
CCOc1ccc(NC(=O)C2CC(=O)N(c3ccc(C(C)C)cc3)C2)cc1 (stereo not drawn)	x	-4%	i	x	u
Cc1ccccc1OCC(O)CN1CCN(CCN2C(=O)c3cccc4cccc(c34)C2=O)CC1 (stereo not drawn)	15%	-7%	u	10%	u
CC(O)CNCCCOc1ccccc1OCc1ccccc1 (stereo not drawn)	-1%	0%	i	-8%	u
Cc1cc(C(=O)COC(=O)c2nccnc2N)c(C)n1C	-46%	-1%	i	-90%	i
COc1ccccc1NC(=O)COc1ccc(-c2nn(C)c(=O)c3ccccc23)cc1	15%	0%	u	0%	18µM*!
COc1ccccc1-n1cnc2cc(NCc3ccco3)ccc21	2.1µM*	9%	0.58µM*	1.5µM*	2.6µM*
CC(=O)Nc1ccc(NC(=O)CSc2n[nH]c(-c3cccs3)n2)cc1	3%	-4%	i	-3%	i
COc1ccc2nc(NC(=O)c3cccc(S(=O)(=O)N4CCOCC4)c3)sc2c1	u	-1%	i	-1%	i
COc1cccc(NC(=O)Cn2c(=O)n(-c3ccccc3)c(=O)c3oc4ccccc4c32)c1	16%	5%	u	0%	21µM*
Cc1cc(C)c(C)c(OCCCCN2CCCCC2)c1	3%	2%	i	-6%	i

Compound activity (PubChem BioAssay)
